# MOR-DOR inv ag-1: inverse agonists of MOR-DOR heterodimerization, primary screen, cell-based, luminescence | Mu-type opioid receptor (Homo sapiens) + Delta-type opioid receptor (Homo sapiens), … | 0.21% of 340,000 active | cell-based MOR-DOR heterodimer luminescence, inverse agonism | inhibition, % at 9.3 µM; in the data active = inhibition above about 22%, passing the limit was not always enough;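 also: 0% = cells with DMSO and 100% = wells without cells with DMSO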
# HTR5A ag ctr: HTR5A agonists in luminescence cell assay, primary screen, counter-screen for OPRM1-OPRD1 heterodimer agonist project, full-deck HTS; 0.61% of 340,000 active; cell-based; activation, % at 9.3 µM; 5-hydroxytryptamine receptor 5A (Homo sapiens), P47898; in the data active = activation mostly above about 9.5%, no sharp cut-off; inactive = mostly below about 7.6%;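 also: 0% = cells with vehicle only and 100% = reference agonist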
# Target sequence (P47898 whole entry, looked up): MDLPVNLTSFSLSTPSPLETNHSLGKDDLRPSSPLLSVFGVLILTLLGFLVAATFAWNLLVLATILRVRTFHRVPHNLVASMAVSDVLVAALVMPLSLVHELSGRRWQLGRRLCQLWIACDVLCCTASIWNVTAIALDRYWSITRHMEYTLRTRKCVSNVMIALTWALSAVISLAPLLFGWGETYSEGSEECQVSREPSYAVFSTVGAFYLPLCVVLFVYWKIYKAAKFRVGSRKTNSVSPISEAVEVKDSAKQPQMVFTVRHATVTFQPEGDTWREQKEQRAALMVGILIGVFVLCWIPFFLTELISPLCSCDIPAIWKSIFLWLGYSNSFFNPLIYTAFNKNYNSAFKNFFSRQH
# beta cell repl: inducers of MIN6 beta-cell proliferation, primary screen, ATP luminescence, uHTS. MIN6 cells proliferation, ATPlite luminescence, 48 h; cells starved in 0.2% serum; 100% = growth in 10% serum. 0.29% of 330,000 active. proliferation, % at 10 µM;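 active = compounds whose signal lies at least 3.5 SD above the mean of all wells on their plate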;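 also: 0% = DMSO-treated cells in low-serum medium and 100% = 10% serum control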
# p-CIP stab down: p/CIP-EGFP fusion destabilizers, primary screen, fluorescence, F442A cells | Q05BA5 | 16 h | decrease of EGFP signal, % at 10 µM | AID 1984, 2009 | 0.01% of 290,000 active;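 active = EGFP signal decrease of at least 30% at 10 µM or well 3 SD below plate mean, unless failing retest; inactive = the rest, including hits failing retest or dose response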
# MOR-DOR ag: agonists of OPRM1-OPRD1 heterodimerization, primary screen, cell-based, luminescence; 0.3% of 340,000 active; activation, % at 9.3 µM; cells; in the data active = activation above about 18%;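 also: 0% = vehicle-treated cells and 100% = reference agonist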
# HTR5A inv ctr: HTR5A inverse agonists in luminescence cell assay, primary screen, counter-screen for OPRM1-OPRD1 heterodimer inverse agonist project, full-deck HTS; 0.083% of 340,000 active; inhibition, % at 9.3 µM; 5-hydroxytryptamine receptor 5A (Homo sapiens), P47898; HTR5A cell line, inverse agonism; in the data active = inhibition mostly above about 23%, no sharp cut-off; inactive = mostly below about 18%;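 also: 0% = cells with DMSO and 100% = no-cell wells with DMSO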
# MOR-DOR inv ag-2: inverse agonists of MOR-DOR heterodimerization, counter-screen for HTR5A inverse agonist project, cell-based, luminescence; U2OS counter-screen cells, complementation luminescence; 190 tested, under 10 active; inhibition, % at 9.3 µM; shares compounds with HTR5A inv ctr;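 also: 0% = cells with DMSO and 100% = wells without cells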
# HTR5A inv confrm: HTR5A inverse agonists, retest of hits, confirmation, cell-based, luminescence. shares compounds with HTR5A inv ctr. HTR5A-expressing cells, inverse agonism. inhibition, % at 9.3 µM. 190 tested, under 10 active. AID 504916, 2011;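 also: 0% = cells with DMSO and 100% = no cells with DMSO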
# * = called active by the depositor; . = no result shown. In the library only some 1.4% were active in any assay of this set; here they are far more common. Unless noted, no rule for the calls is given here.
SMILES,MOR-DOR inv ag-1,HTR5A ag ctr,beta cell repl,p-CIP stab down,MOR-DOR ag,HTR5A inv ctr,MOR-DOR inv ag-2,HTR5A inv confrm
COc1cc(/C=C2\N=C3CCCCCN3C2=O)ccc1O,7,3,-2,0,-1,-3,.,.
Cc1nonc1CN(C)C(=O)c1cc(COc2ccc(F)cc2Cl)on1,1,2,-6,-4,0,41*,-84,18
O=C1/C(=C/c2ccccc2)N=C(N2CCOCC2)N1c1cccc(Cl)c1,7,2,-2,-6,-1,33*,-24,4
COc1ccc(CNc2ncnc3sccc23)cc1,-6,-9,-3,-25,1,25*,-12,-5
COc1ccc(NC(=O)Cc2ccc(C)c(C)c2)cc1S(=O)(=O)N1CCCCC1,6,0,1,.,-1,0,.,.
CC(C)CNC(=O)c1ccccc1C(=O)NC1(C(=O)NCC(C)C)CCCC1,6,2,.,.,-1,-9,.,.
CCC(C)(C)C1CCc2[nH]nc(C(=O)NCCCNC(=O)OC(C)(C)C)c2C1 (stereo unspecified),9,3,-7,.,-2,-10,.,.
Cc1ccc(NC(=O)CNc2ccccc2N2CCCC2=O)cc1S(=O)(=O)N1CCCCC1,14,1,-3,.,-3,1,.,.
COC(=O)c1cc(NC(=O)c2ccc(Cn3cc(Cl)cn3)o2)cc(C(=O)OC)c1,4,-4,1,-6,-1,15,.,.
CCOC(=O)C1(CCc2ccccc2)CCN(Cc2cnc(N(C)C)s2)CC1,-28,6,-1,0,5,-15,.,.
COCCCNC(=O)c1ccc2c(=O)n(Cc3ccc4c(c3)OCO4)c(=S)[nH]c2c1,4,3,0,-1,-1,57*,-3,-13
COc1cc(/C=C2/SC(=S)N(Cc3ccccc3)C2=O)ccc1O,11,-8,-4,-9,-2,30*,-43,36
CCN(CC)c1ccc2nc3ccccc3[n+](CC)c2c1,14,-9,-4,-20,-3,34*,-279,-4
CCc1noc(C)c1C(=O)N1CCN(S(=O)(=O)c2cc(C)ccc2C)CC1,6,3,5,0,-2,4,.,.
CCOc1cc(/C=C2/SC(=S)N(CC3CCCO3)C2=O)ccc1O (stereo unspecified),21,-11,-2,-16,-5,31*,-46,25
C=CCn1c(SCC(=O)N(CC)c2c(N)n(Cc3ccccc3)c(=O)[nH]c2=O)nnc1-c1ccccc1OC,14,0,.,.,-4,16,.,.
Cc1c(C)[n+](=O)c(C)c(C)n1[O-],16,-1,.,.,-3,2,.,.
Cc1ccc(S(=O)(=O)N(C)C)cc1NC(=O)C(C)OC(=O)c1ccc2c(=O)n3c(nc2c1)CCC3 (stereo unspecified),8,-9,.,.,-2,22,.,.
CC(SCC(=O)Nc1ccccc1Br)c1nc2ccccc2c(=O)[nH]1 (stereo unspecified),0,-1,-2,.,0,4,.,.
CC(NCCC1(C(C)C)CCOC(C)(C)C1)c1cccs1 (stereo unspecified),7,-2,-1,-4,-1,2,.,.
COc1cc(/C=C2/SC(=NCc3ccccc3)N(Cc3ccccc3)C2=O)ccc1O,4,-9,-6,-6,-1,23,.,.
COc1cc2nc(C3CCC3)nc(N3CCN(c4ccccn4)CC3)c2cc1OC,8,1,-4,0,-1,52*,-23,-2
CCc1c(C)sc(NC(=O)C2CC(c3c(F)cccc3Cl)=NO2)c1C#N (stereo unspecified),-12,-9,-3,-7,2,33*,-47,-8
Nc1c(Br)cc2c([nH]c(=O)c3ccccc32)c1Br,-32,1,.,.,7,-3,.,.
CC(C)(C)C(=O)NCCc1nc2ccccc2n1CC(=O)c1ccccc1,16,-1,3,3,-3,-3,.,.
SMILES,MOR-DOR inv ag-1,HTR5A ag ctr,beta cell repl,p-CIP stab down,MOR-DOR ag,HTR5A inv ctr,MOR-DOR inv ag-2,HTR5A inv confrm
COc1ccc(Cl)cc1C(=O)NNC(=O)CSc1nnc2ccccn12,9,-10,-2,-6,-2,27*,-37,-2
NC(=O)c1ccc(NC(=O)CN2CCOCC2)cc1,6,-9,1,-15,-1,34*,43*,22
NNC(=O)Nc1cccc(C(F)(F)F)c1,7,1,-1,-5,-2,-2,.,.
Cc1onc(-c2ccccc2)c1C(=O)Nc1nnc(N2CCCCCC2)s1,28,-8,-4,4,-5,25*,-6,2
CN(C)S(=O)(=O)c1ccc(C(=O)Nc2ccn(C)n2)cc1,1,-1,1,16,0,20,.,.
CC(Sc1nc(N)cc(=O)[nH]1)C(=O)NC1CCCCC1 (stereo unspecified),0,-3,-1,5,0,4,.,.
Clc1cccc(CN2CCC3CC2c2cc(N4CCCCC4)ccc23)c1 (stereo unspecified),4,-8,.,.,-1,28*,-13,-7
NS(=O)(=O)c1ccc(N=Nc2c[nH]c(=O)c(O)c2)cc1,19,-9,-5,-3,-4,32*,16,29
Oc1cccc(-c2nnc(-c3cccc(O)c3)nn2)c1,-66,-5,.,.,13,20,.,.
COc1ccc(CC(=O)N(C)CC(=O)Nc2c(C)cccc2C)cc1S(=O)(=O)N1CCOCC1,-2,-10,2,.,0,28*,81*,-3
O=C(c1ccc2c(=O)n(Cc3ccc(Cl)cc3)c(=S)[nH]c2c1)N1CCCC1,-25,-2,-3,5,5,-39,.,.
CCN(CC)c1ccc2nc3ccc(N)cc3[n+](-c3ccccc3)c2c1,15,-14,-7,.,-3,36*,-4,37
CC(C)(C)OC(=O)NCCc1nnc(SCC(N)=O)o1,14,-5,-1,-6,-3,49*,-18,4
O=C1/C(=C\c2ccc(O)c(O)c2)N=C2CCCCCN12,2,-9,-3,1,0,27*,-14,10
Cn1c(=O)c2c(ncn2CC(=O)Nc2cc(S(=O)(=O)N3CCCCC3)ccc2O)n(C)c1=O,.,.,-3,.,.,.,.,.
